MITF act = activators of MITF-driven TRPM1 promoter activity in SK-MEL-5 cells; SK-MEL-5 TRPM1-promoter luciferase, 24 h; % of positive control, neutral wells = 0; 300,000 tested, 0.75% active; activation, % at 12.5 µM;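 active = mean activation of at least 80% with every replicate also reaching 80%; inconclusive = mean reaches 80% but some replicate falls short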;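 note: 0% = neutral control wells and 100% = parthenolide positive control wells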
C2C12 statin = protects C2C12 myotubes from simvastatin toxicity; rescue of ATP level, % at 7.49 µM; 330,000 tested, 0.78% active; ATP luminescence, 48 h; scaled: DMSO 0, geranylgeraniol control 100; AID 602340;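 active = mean ATP rescue above about 67%, or every replicate alone reaching that limit, limit read from the data, passing the limit was not always enough; inconclusive = no clear call, values can overlap the other calls; inactive = mean under the limit and some replicate under it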;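 note: myotubes were challenged with 10 µM simvastatin during compound exposure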
Wnt bcat act = Wnt/beta-catenin pathway activation; AID 743398; 300,000 tested, 1.2% active; Wnt/beta-catenin reporter cell assay, activator, plate reader; activation, % at 9.35 µM; in the data active = activation above about 30%, passing the limit was not always enough; inconclusive = no clear call, values can overlap the other calls;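 note: 0% = neutral control wells and 100% = positive control wells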
esBAF inh = blocks esBAF chromatin remodeling in mouse ES cells; Bmi1-luciferase knock-in reporter, 24 h; 100% = twice the neutral-well signal; reporter increase, % at 12.5 µM; 350,000 tested, 2% active; AID 602393; in the data active = activation above about 40%; inconclusive = no clear call, values can overlap the other calls;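 note: 0% = median of the plate's neutral control wells and 100% = double that signal; a rise in the Bmi1 reporter signal indicates esBAF inhibition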
FXN GAA850 act = frataxin GAA850 promoter activation | HEK293 lucGAA850 FXN promoter luciferase reporter, 24 h; percent of 10 µM SAHA response | activation, % at 6 µM | 360,000 tested, 0.56% active;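 active = activation above the average of all compounds screened plus 3 SD, cutoff fixed separately per campaign, cut at about 7.5% in these data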;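 note: 0% = DMSO wells and 100% = 10 µM SAHA wells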
The depositor's hits bear a star; ? = inconclusive; . = no result shown. Rows were chosen to be rich in hits. Some 3.3% of all compounds tested hit in one or more screens of this group.

SMILES	MITF act	C2C12 statin	Wnt bcat act	esBAF inh	FXN GAA850 act
O=c1c2ccccc2nc2n1CCc1c-2[nH]c2ccccc12	39.0	-27.7	40.7*	27.5	6.5
COc1ccc(-c2cnn3c(N)c(S(=O)(=O)C(C)(C)C)cnc23)cc1	16.4	-82.6	2.1	18.3	-1.3
Cc1ccc(C)c(/C=N/NC(=S)NCCc2ccccc2)c1	-2.1	132.5*	-4.1	0.4	0.3
CCN(CC)S(=O)(=O)c1cc(NC(=O)CCc2c(C)noc2C)ccc1C	-9.9	-1.3	-4.8	0.6	-1.8
O=C(N[C@@H]1CC[C@@H](CCNC(=O)C2CC2)O[C@H]1CO)c1ccncc1	.	2.8	.	0.4	.
O=C(NC(=S)Nc1cccc2[nH]ncc12)c1ccccc1	61.3	4.4	20.5	14.1	-4.3
CNC[C@@H]1Oc2ccc(NC(=O)Nc3ccccc3)cc2CC(=O)N([C@H](C)CO)C[C@H]1C	.	5.8	.	1.3	.
COc1ccc(CNC(=O)C[C@@H]2C[C@H]3c4cc(NC(=O)CN(C)C)ccc4O[C@H]3[C@@H](CO)O2)cc1	.	5.4	.	-0.2	.
Cc1ccc(-c2ccc(SCC(=O)NC3CCCCC3)nn2)cc1	42.0	0.3	4.2	52.4*	3.3
C[C@H]1CCCCO[C@H](CN(C)S(=O)(=O)c2cn(C)cn2)[C@@H](C)CN([C@@H](C)CO)C(=O)c2cc(N(C)C)ccc2O1	.	-18.4	.	-1.9	.
O=C(N/N=C/c1ccc(Cl)cc1)c1ccc2c(c1)OCO2	46.4	-8.1	17.8	63.1*	-1.4
Cc1ccc2nc(-c3ccc(NC(=S)NCC(C)(C)CN(C)C)cc3)sc2c1	14.4	-1.9	55.7*	-13.8	3.4
C[C@@H]1CN([C@H](C)CO)C(=O)Cc2cc(NC(=O)NC3CCCCC3)ccc2O[C@@H]1CN(C)S(C)(=O)=O	.	8.8	.	0.4	.
C[C@@H]1CN([C@H](C)CO)C(=O)c2cc(NS(=O)(=O)c3ccc(Cl)cc3)ccc2O[C@@H](C)CCCCO[C@@H]1CN(C)CC1CCCCC1	.	.	.	-1.9	.
c1ccc(-c2nnc(-c3ccccc3)nn2)cc1	.	.	50.3*	.	1.3
CC(C)(C)n1nnnc1C(c1cccs1)N(Cc1ccccc1)Cc1cccnc1 (configuration not stated)	-6.0	124.4*	.	-16.3	-0.1
CC12CCC(C/C1=N/NC(=O)Nc1ccccc1)C2(C)C (configuration not stated)	37.0	.	-0.2	.	2.3
COC(=O)c1ccc(NC(=S)Nc2ccc(O)cc2)cc1	3.4	.	1.4	.	0.6
COC(=O)c1c(C)[nH]c(C(=O)OCc2ccc(F)cc2)c1C	114.1*	-3.9	.	45.9*	4.2
Clc1ccc(/C=N/N2CCCCC2)cc1	93.6*	.	32.7*	.	2.4
C=CCN(CC=C)CCOc1ccc(C)cc1[N+](=O)[O-]	10.1	1.7	25.8	53.4*	5.7
C[C@H](CO)N1C[C@H](C)[C@@H](CN(C)Cc2ccncc2)Oc2ccc(NS(C)(=O)=O)cc2C1=O	.	-18.1	.	-3.0	.
CCCN1[C@@H]2c3ccc(/C=C/c4ccccc4)c(=O)n3C[C@H]1[C@H](CO)[C@H]2C(=O)NCC1CC1	.	-5.7	.	-1.1	.
CCCC(=O)Nc1ccc2c(c1)C(=O)N(C)[C@H]1CC[C@@H](CC(=O)NCC3CCCCC3)O[C@@H]1CO2	.	-2.2	.	-4.5	.
O=C1/C(=C\c2ccco2)CCC/C1=C\c1ccco1	43.6	13.1	.	76.9*	13.2*
SMILES	MITF act	C2C12 statin	Wnt bcat act	esBAF inh	FXN GAA850 act
O=c1c2ccccc2nc(N/N=C/c2ccc(O)cc2)n1O	37.8	5.6	.	46.8*	1.1
COc1ccc(S(=O)(=O)Nc2ccc3c(c2)C(=O)N([C@@H](C)CO)C[C@@H](C)[C@@H](CN(C)Cc2ccc4c(c2)OCO4)OCCCC[C@H](C)O3)cc1	.	89.8*	.	0.4	.
COc1ccc(NC(=O)CSc2ccccc2)c([N+](=O)[O-])c1	?	0.7	3.6	57.4*	6.5
CCCC(=O)Nc1cccc(NC(=O)c2ccc3c(c2)OCCO3)c1	41.9	4.0	7.0	43.4*	0.5
COCCNC(=O)C[C@@H]1CC[C@H]2[C@@H](COC[C@@H](O)CN2S(=O)(=O)c2ccccc2C)O1	.	-5.4	.	8.3	.
O=C(Nc1ccc(/C=C/c2nc3ccccc3o2)cc1)c1c(F)cccc1F	18.1	56.2	-4.2	-4.3	1.8
CC1CCN(c2nc3ccc(C(=O)N4CCN(Cc5ccccc5)CC4)cc3s2)CC1	9.7	14.3	3.1	93.7*	3.4
O=C(C[C@@H]1CC[C@H](NC(=O)C2CCOCC2)[C@@H](CO)O1)NCc1ccccc1Cl	.	-1.9	.	-20.1	.
O=C(Nc1ccc2c(c1)OCO2)Nc1ccccn1	62.4	.	55.0*	.	5.2
CCOC(=O)N1CCN(C(=O)COc2ccc(S(=O)(=O)NC3CCCCC3)cc2C)CC1	-8.5	115.7*	-1.4	14.3	0.1
Cc1cc(C[n+]2cc(Br)ccc2N)c2ncccc2c1	0.8	.	40.6*	.	1.0
Nc1ccccc1C(=O)NNC1=C(C(=O)C(F)(F)F)CCC1	.	.	68.5*	.	2.3
CCCCc1ccc(NC(=S)Nc2cccnc2)cc1	0.7	.	0.8	.	1.9
COc1ccc(Nc2nc(-c3ccc(OC)cc3)cs2)cc1	94.5*	.	-0.1	.	4.9
COc1ccc(CNC(=O)C(c2ccncc2)N(C(=O)Cc2cccs2)c2ccccc2)cc1 (configuration not stated)	-19.4	.	2.5	.	-0.4
COC(=O)c1ccc(N2CCN(CC(=O)c3ccc(-c4ccccc4)cc3)CC2)c([N+](=O)[O-])c1	-17.2	-3.2	.	48.5*	-1.6
O=C(NCC[C@H]1CC[C@H](NC(=O)c2cccnc2)[C@@H](CO)O1)Nc1ccc(C(F)(F)F)cc1	.	-38.3	.	-2.4	.
S=C(Nc1ccccc1)Nc1nccs1	55.9	1.8	10.1	59.5*	5.7
COc1cc(/C=N/OCC(=O)NC23CC4CC(CC(C4)C2)C3)ccc1OCc1ccccc1	41.8	5.9	5.7	62.1*	4.7
COc1ccccc1NC(=O)N1CCN(c2ccc(F)cc2)CC1	.	2.4	.	-5.7	-0.8
NC(=O)c1sc2nc3c(cc2c1N)CCC3	67.6	-6.4	19.0	22.3	-1.1
Cc1ccc(-c2csc(NC(=O)c3ccc(Br)cc3)c2C(=O)O)cc1	106.3*	-4.4	16.4	42.9	1.8
[O-][N+](=Cc1ccccc1)c1ccc(Cl)cc1	71.2	.	37.6*	.	1.4
CO[C@H]1CC[C@@H]2CCOc3ccc(C#N)cc3C(=O)N(C)C[C@@H](OC)[C@H](C)C(=O)N(C)C[C@H]1O2	.	0.8	.	7.6	.
O=C(COC(=O)COc1ccccc1[N+](=O)[O-])Nc1ccc2c(c1)OCO2	-5.4	-3.3	1.6	1.6	-1.7
C(/CCc1ccccc1)=N\Nc1nc2ccccc2[nH]1	5.4	.	39.6*	.	4.1
CC(=O)c1ccc(N(C(=O)Cc2c[nH]c3ccccc23)C(C(=O)NC2CCCCC2)c2cccs2)cc1 (configuration not stated)	.	-17.1	.	?	-4.8
CCCC(=O)Nc1ccc2c(c1)OC[C@H](C)N(Cc1nccs1)C[C@@H](C)[C@@H](OC)CN(C)C2=O	.	26.9	.	0.0	.
Cc1ccc(SCCC(=O)N2CCC(C(N)=O)CC2)cc1	8.9	-6.8	5.4	11.1	0.9

Screens: PubChem, several laboratories
